# System: wheat germ agglutinin (Triticum aestivum), Alexa647-labelled
# Test: wheat germ agglutinin binders on compound microarrays, profiling panel, artefact control for SMM control-protein annotation, biochemical, small-molecule microarray, 635/667 nm fluorescence (AID 1140);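 note: score merges 667 nm feature emission with signal to noise over triplicate slides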
# Details: WGA-A647 binding, 635 nm fluorescence, higher = more signal
row,SMILES,composite z-score
1,CCCC=C(CCC)[C@@H](NP(=O)(c1ccccc1)c1ccccc1)c1ccc(-c2ccccc2)cc1,1.25
2,CCOC(=O)C[C@H]1[C@H](OC(=O)c2ccc(C(=O)c3ccccc3)cc2)[C@@H](NC(=O)c2ccc(-c3ccccc3)cc2)c2cc(OCCCO)ccc2N1C(=O)Cc1ccc(OC)cc1,0.223
3,CO[C@H]1O[C@H](CO)[C@@H](OC(=O)CCc2ccccc2)[C@@H]2OC(=O)[C@@H](Cc3ccccc3)C/C=C/C[C@H](Cc3ccccc3)C(=O)O[C@@H]12,0.0856
4,CCOC(=O)C1=C[C@@H](c2ccccc2)N(S(=O)(=O)c2ccc(C)cc2)[C@H]1c1ccc(OC)cc1,1.11
5,[N-]=[N+]=Nc1ccccc1C[C@]1(C(=O)NCCN2CCOCC2)COC(c2ccc(OCCCO)cc2)=N1,0.607
6,COc1ccc([Si](C)(C)[C@H]2[C@H](CC(=O)N3Cc4ccccc4C[C@H]3CO)O[C@@]3(C(=O)N(Cc4ccc(N5CCOC5=O)cc4)c4ccccc43)[C@@H]2C)cc1,0.396
7,CS(=O)(=O)CCOC(=O)C1=CC(c2ccc(CO)cc2)=CC(C2CC2)N(Cc2sc3ccccc3c2Cl)C=C1C(=O)OCCS(C)(=O)=O (stereo not drawn),0.861
8,CCCCNC(=O)c1ccc(C#CC(C)(C)C)c(OC(C)=O)c1,0.64
9,O=C1C2C=CC(C(O)c3ccco3)N(Nc3ccccc3F)C2C(=O)N1c1ccccc1 (stereo not drawn),0.826
10,COc1cc(NN2C(C(O)c3ccco3)C=CC3C(=O)N(C)C(=O)C32)cc(OC)c1OC (stereo not drawn),0.793
11,COC(=O)[C@@]1(Cc2ccc(F)cc2)[C@H]2c3cc(C(=O)N(C)C)n(CCc4ccc(OC)c(Br)c4)c3C[C@H]2CN1C(=O)c1ccccc1,0.187
12,CC(C)[Si](C#CCCCC#N)(O[C@H](c1ccccc1)c1cn(Cc2ccccc2)nn1)C(C)C,0.235
13,COCCOC(=O)N1C(=O)[C@@]2(c3cc(C#CC4(O)CCCCCC4)ccc31)[C@H](C(=O)Nc1nc3ccccc3s1)[C@H]1C(=O)O[C@H](c3ccccc3)[C@H](c3ccccc3)N1[C@@H]2c1ccc(O)cc1,0.275

# — PubChem BioAssay
